# Compounds without any hit were thinned out: in the full panel of roughly 83,000, 20% have a hit.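 Negative percent growth values reflect cell death: -40 means 40% of the cells present at the start died, and -100 means all died.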 A number with no mark means an inactive call. Calls of active or inactive are those of the source. The calls were made as follows: active = growth percent below 10; inactive = the rest.
# What was measured:
# Experiment in all cases: NCI-60 one-dose screen, 48 h (100 = growth as untreated, 0 = no growth, -100 = all killed)
# Details in all cases: 10 µM unless noted
# [1] = tested on: HCT-15 colon
# [2] = tested on: HT29 colon
# [3] = tested on: SNB-75 CNS
# [4] = tested on: SNB-19 CNS
# [5] = tested on: U251 CNS
# [6] = tested on: SK-MEL-5 melanoma
# [7] = tested on: UACC-62 melanoma
# [8] = tested on: LOX IMVI melanoma
# [9] = tested on: SK-MEL-28 melanoma
# [10] = tested on: SK-MEL-2 melanoma
# [11] = tested on: EKVX NSCLC
# [12] = tested on: SN12C renal
# [13] = tested on: UO-31 renal
# [14] = tested on: TK-10 renal
# [15] = tested on: ACHN renal
# [16] = tested on: CAKI-1 renal
# [17] = tested on: A498 renal
# [18] = tested on: CCRF-CEM leukemia
# [19] = tested on: MOLT-4 leukemia
# [20] = tested on: PC-3 prostate
SMILES,growth [1],growth [2],growth [3],growth [4],growth [5],growth [6],growth [7],growth [8],growth [9],growth [10],growth [11],growth [12],growth [13],growth [14],growth [15],growth [16],growth [17],growth [18],growth [19],growth [20] [%]
c1ccc(Cn2cnc3ccc(-c4nc(-c5ccc6c(c5)ncn6C5CCCCC5)cn5ccnc45)cc32)cc1,-9.03% (active),-48.7% (active),-67.4% (active),19.6%,-22.8% (active),-84% (active),-31.2% (active),-87% (active),0.441% (active),-36.7% (active),-12.3% (active),-35.4% (active),-51.4% (active),5.2% (active),19.9%,43.3%,-71.8% (active),5.6% (active),4.39% (active),–
N#Cc1c(NCc2ccccc2I)sc2c1CCCCC2,94.8%,99.8%,84.8%,97.7%,90%,98.2%,69.5%,91.1%,110%,–,78.8%,96.9%,79.7%,109%,97.7%,74.8%,–,94.4%,84.2%,–
CCc1ccc(CNc2ccc(N3CCOCC3)c(C(=O)O)c2)cc1,104%,96.4%,99.2%,107%,103%,102%,102%,96.8%,107%,82.7%,98.3%,108%,89.5%,94%,103%,97.2%,–,102%,99.2%,–
CCCCCCCCO/N=C\c1c2c(O)c3c(O)c(C)c4c(c3c1O)C(=O)C(C)(O/C=C\C(OC)C(C)C(OC(C)=O)C(C)C(O)C(C)C(O)C(C)/C=C\C=C(\C)C(=O)N2)O4 (stereo unspecified),19.1%,2.82% (active),36%,29.2%,13.7%,17.7%,26.2%,30.2%,51.5%,-31.4% (active),22.5%,21.8%,17.7%,30%,25%,13.1%,–,19.8%,12.9%,–
COc1cc(C2C3=C(COC3=O)N(CCO)c3cc4c(cc32)OCO4)cc(OC)c1OC (stereo unspecified),18.1%,0.994% (active),51%,-2.19% (active),2.92% (active),-42.2% (active),22.2%,26.1%,44.7%,24.7%,35.2%,16.8%,45.8%,54.4%,40.1%,50.6%,-19.6% (active),–,–,–
C=C1C(=O)O[C@H]2[C@H]1CC/C(COC(=O)NCc1c[nH]c3ccc(Br)cc13)=C\CC[C@@]1(C)O[C@@H]21,-70.2% (active),-76.6% (active),-5.16% (active),40.2%,3.96% (active),-27.1% (active),-63% (active),-82% (active),-33.5% (active),1.8% (active),-16.5% (active),-43.2% (active),-98.3% (active),-68.7% (active),-71.2% (active),-92.8% (active),–,-13.1% (active),-2.46% (active),–
C=C(C)[C@@H]1CC[C@]2(C(=O)N3CCN(C)CC3)CC[C@]3(C)[C@H](CC[C@@H]4[C@@]5(C)CC[C@H](OCCC#N)C(C)(C)[C@@H]5CC[C@]43C)[C@@H]12,90.6%,27.6%,99.5%,95.9%,43.9%,–,110%,53.5%,112%,97.7%,–,90.7%,81.8%,106%,103%,99.8%,–,23%,59.7%,72.2
CCOC(=O)c1nc2c3ccccc3ccn2c1C(=O)OCC,99.7%,105%,36.8%,89.2%,–,98.2%,87.5%,98.6%,113%,112%,76.9%,95.4%,96.4%,102%,99.5%,94.8%,109%,96.1%,95.4%,110
NS(=O)(=O)c1ccc(CCN2C(=O)c3cc(Cl)c(Cl)cc3C2=O)cc1,103%,89.3%,98.3%,109%,–,105%,103%,98.2%,110%,96.5%,103%,107%,93%,88.5%,105%,96.6%,104%,98%,92.4%,99.2
CC(=O)CCC(=O)OCc1cc(=O)c(O)co1,98.2%,101%,104%,104%,–,105%,103%,94.6%,98.1%,113%,109%,104%,97.1%,98.5%,101%,102%,–,98%,102%,98.7
COc1ccc(/C=C/c2nc(Nc3ccc(S(=O)(=O)Nc4nc(C)cc(C)n4)cc3)c3ccccc3n2)cc1,50.5%,62.2%,85.7%,75.6%,–,61.1%,20.8%,26.3%,87.4%,75.2%,72%,76.8%,51.8%,71.1%,57.7%,53.1%,7.8% (active),61.5%,65.7%,77.5
COc1cc(/C=C2\COc3ccc(-c4ccccc4)cc3C2=O)cc(OC)c1,61.3%,60.7%,51.8%,98.9%,–,86.3%,75.9%,71.9%,97.7%,83.9%,102%,80.5%,77.1%,103%,88.7%,71.6%,95.5%,20.3%,30.7%,57.9
Cc1nc2ccc(Cl)cn2c1-c1nnc(SCc2ccc([N+](=O)[O-])cc2)o1,60.3%,83.9%,39.8%,39.8%,–,43.8%,46.3%,69.3%,40.2%,84.9%,65.3%,48.4%,39.5%,–,31.3%,65.7%,48.7%,116%,93.7%,74
CCN(CC)c1ccc(C(=O)c2ccccc2)cc1,105%,95%,93.5%,97.7%,–,96.9%,96%,100%,104%,96.3%,98.4%,98.8%,82%,97.9%,98.2%,83.1%,–,104%,87.6%,97.9
O=Cc1ccc(-c2cn3ccnc3c(-c3ccc4ncn(Cc5ccccc5)c4c3)n2)cc1,50.9%,82.5%,78.6%,85.6%,–,43.5%,62.9%,53.1%,92.5%,72.2%,79.1%,79.3%,17.8%,99.3%,88.4%,63.4%,88.8%,22.1%,41.3%,81
COc1ccc(/C=C2\COc3ccc(-c4ccccc4)cc3C2=O)c(OC)c1,84.3%,76.7%,65.5%,103%,–,–,74.1%,79%,108%,101%,161%,83.8%,86.2%,94.8%,93%,116%,128%,71.2%,57.9%,78.2

# Source: PubChem BioAssay (NCI)
